High-throughput results (PubChem)
Shown are actives, neighbours in structure and some others; about 2.4% of the full set was active somewhere.
Pol eta inh-1: blocks human DNA polymerase eta activity; Q9Y253; recombinant Pol eta, fluorescent DNA replication assay; 390,000 tested, 1.2% active; Potency, µM (series often up to 114 µM), without a hit: at the highest dose activity change, negative = inhibition, actives largely listed as inhibitors; also: % is scaled to controls: 0 for no effect and ±100 for the full control effect
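Pol eta at 10 nM preincubated with compounds 15 min at room temperature; reaction started with fluorescent substrate (50 nM final) and read kinetically at 0 and 10 min.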
GLS inhibitor: inhibitors of human glutaminase (GLS); 410,000 tested, 0.21% active; AID 624170; GLS enzymatic activity, qHTS titration; Potency, µM (series often up to 45.5 µM), inactives show at the highest dose activity change, negative = inhibition, actives largely listed as inhibitors; O94925; also: % is scaled to controls: 0 for no effect and ±100 for the full control effect
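hKGA; 45 mM KH2PO4 pH 8.2 + 0.02% Tween-20; cpd via pin tool; 1 mM Gln soln; GluOx/HRP/Amplex Red; RT 30 min; fluor. t0 & final.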
Pol iota inh: blocks human DNA polymerase iota activity; Potency, µM (titrated, usually from 115 µM), for inactives: at the top dose activity, negative = inhibition, usual class: inhibitors; Pol iota fluorescent replication assay, 10 min; Q9UNA4; 390,000 tested, 1% active; AID 588590
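Fluorescent replication assay read twice, at 0 min and 10 min after adding 50 nM (final) substrate. Enzyme (10 nM) and compounds were first incubated 15 min at room temperature; enzyme-free buffer wells were negative controls.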
APEX1 inh: inhibitors of human APE1 endonuclease; recombinant APE1, TAMRA/BHQ-2 abasic DNA cleavage fluorescence; Potency, µM (series often up to 65.8 µM), inactives show at the top dose activity change, negative = inhibition, usual class: inhibitors; 350,000 tested, 0.35% active;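 also: plate controls were vehicle for no effect and reference inhibitor for full effect; nearly all actives have a fitted effect of over 55% in size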
Target sequence (P27695 whole entry, looked up): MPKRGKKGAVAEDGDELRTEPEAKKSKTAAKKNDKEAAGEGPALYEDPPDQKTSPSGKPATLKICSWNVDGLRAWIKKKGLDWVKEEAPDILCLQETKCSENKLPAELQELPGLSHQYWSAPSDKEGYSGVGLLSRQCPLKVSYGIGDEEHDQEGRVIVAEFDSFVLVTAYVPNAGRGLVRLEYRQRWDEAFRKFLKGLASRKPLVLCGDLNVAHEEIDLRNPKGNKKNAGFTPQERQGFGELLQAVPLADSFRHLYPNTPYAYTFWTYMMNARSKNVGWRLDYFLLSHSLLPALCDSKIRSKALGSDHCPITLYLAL
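Compound pre-exposure to 0.75 nM APE1, 15 min at ambient temperature. Reaction initiated with 50 nM TAMRA/BHQ-2 THF substrate, read immediately in kinetic mode, 525 nm excitation, 598 nm emission.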
Pol kappa inh-1: inhibitors of human DNA polymerase kappa; Potency, µM (series often up to 107 µM), without a hit: at the highest dose activity, negative = inhibition, usual class: inhibitors; purified Pol kappa, fluorescent DNA synthesis assay, 10 min; AID 588579; 400,000 tested, 0.53% active; also: % is scaled to controls: 0 for no effect and ±100 for the full control effect
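Inhibition of 10 nM Pol kappa is measured by a fluorescent read-out at 0 and 10 min following addition of 50 nM substrate (final), with a 15-min room-temperature compound preincubation.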
Pol beta inh: DNA polymerase beta (human) inhibition; P06746; Pol beta primer extension/strand displacement, fluorescence kinetic; Potency, µM (top dose mostly 114 µM), inactives show at the highest dose activity change, negative = inhibition, hits mostly inhibitors; 340,000 tested, 1.3% active; also: % is scaled to controls: 0 for no effect and ±100 for the full control effect
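Human Pol beta at 10 nM; strand-displacement substrate 50 nM final. Compound exposure 15 min at room temperature before start, reaction 10 min at room temperature.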
Pol kappa inh-2: confirmation of human DNA polymerase kappa inhibitors. shares compounds with Pol eta inh-1. purified Pol-kappa, fluorescent strand-displacement substrate. Potency, µM, most hits filed as inhibitors. 920 tested, 76% active
Pol eta inh-2: confirmation of human DNA polymerase eta inhibitors; shares compounds with Pol eta inh-1; Pol eta primer extension, TAMRA/BHQ fluorescence, 10 min; Potency, µM, hits mostly inhibitors; 2,600 tested, 64% active; AID 720502
The depositor's hits bear a star; [ ] = dose if it differs, or a comment. Calls follow the shape of the dose curve; as a rule, active = well fitted curve in the direction sought with a large enough effect; inconclusive = small, poorly fitted or top-dose-only effect, or another doubt; inactive = no such curve, though single readings can be large; an effect the other way counts as inactive or inconclusive. Potency is read from the fitted curve at half-maximal effect.

`N#Cc1c(NC(=O)/C=C/c2ccco2)sc2c1CCCC2` gave Pol eta inh-1 inconclusive, GLS inhibitor 0.2%, Pol iota inh 50.1µM*, APEX1 inh inconclusive, Pol kappa inh-1 -25.7%, Pol beta inh inconclusive and Pol eta inh-2 84.9*.
Screening O=C(CCc1ccccc1)Nc1ncc2c(n1)CCCC2=O returned Pol eta inh-1 -7.1%, GLS inhibitor -1.8%, Pol iota inh 12.8%, APEX1 inh -0.9%, Pol kappa inh-1 -14.6% and Pol beta inh -0.8%.
Screening COc1ccccc1CN1CC(C(=O)NCCc2ccc(Cl)cc2)CC1=O (stereo unspecified) returned Pol eta inh-1 -11.6%, GLS inhibitor -16.1%, Pol iota inh 45.2%, APEX1 inh 79.5%, Pol kappa inh-1 0.0% and Pol beta inh -0.2%.
CC(=O)c1ccc(NC(=O)c2noc3c2CCC3)cc1 was read as Pol eta inh-1 44.7µM*, GLS inhibitor -18.8%, Pol iota inh 25.1µM*, APEX1 inh inconclusive, Pol kappa inh-1 inconclusive, Pol beta inh 15.8µM* and Pol eta inh-2 inconclusive.
COc1ccc(/C=N/NC(=O)c2ccc(O)cc2O)cc1CSc1ccccn1 was read as Pol eta inh-1 14.1µM*, GLS inhibitor inconclusive, Pol iota inh inconclusive, APEX1 inh 0.7%, Pol kappa inh-1 79.4µM*, Pol beta inh 20µM* and Pol eta inh-2 inconclusive.
For CS(=O)(=O)N1Cc2ccccc2CC1C(=O)O (stereo unspecified) the results were Pol eta inh-1 8.91µM*, GLS inhibitor 40.6%, Pol iota inh inconclusive, APEX1 inh -19.2%, Pol kappa inh-1 inconclusive, Pol beta inh 17.8µM* and Pol eta inh-2 60.1*.
O=C(O)c1ccc(Cn2nnc3sc4c(c3c2=O)CCCC4)cc1 was read as Pol eta inh-1 20µM*, GLS inhibitor 2.3%, Pol iota inh inconclusive, APEX1 inh -11.7%, Pol kappa inh-1 inconclusive, Pol beta inh 11.7% and Pol eta inh-2 inconclusive.
Screening O=C(/C=C/c1ccco1)Nc1sc2c(c1C(=O)O)CCC2 returned Pol eta inh-1 79.4µM*, GLS inhibitor 12.3%, Pol iota inh inconclusive, APEX1 inh inconclusive, Pol kappa inh-1 inconclusive, Pol beta inh -82.9% and Pol eta inh-2 inconclusive.
Screening COc1ccc2c(CC(=O)Nc3ccccc3OC)coc2c1 returned Pol eta inh-1 -13.9%, GLS inhibitor 1.5%, Pol iota inh 12.1%, APEX1 inh -7.8%, Pol kappa inh-1 2.3% and Pol beta inh 2.1%.
`CC1=C(c2ccc(C)c(C)c2)S(=O)(=O)N=C1N1CCC(C(=O)NC(C)c2ccccc2)CC1` (stereo unspecified) gave GLS inhibitor -1.2%, Pol iota inh -8.7%, Pol kappa inh-1 -6.1% and Pol beta inh 1.9%.
Screening O=C(c1ccc(F)cc1)N1CCC(C(=O)N2CCN(Cc3ccc4c(c3)OCO4)CC2)CC1 returned Pol eta inh-1 -9.4%, GLS inhibitor 19.2%, Pol iota inh 12.4%, APEX1 inh -1.6% and Pol kappa inh-1 -12.8%.
For CC(C)CNS(=O)(=O)c1ccc(S(=O)(=O)N2CCC(N3CCCCC3)CC2)cc1 the results were Pol eta inh-1 -0.3%, GLS inhibitor -12.5%, Pol iota inh 55.9%, APEX1 inh -1.2%, Pol kappa inh-1 13.1% and Pol beta inh 44.6%.
`O=C(COC(=O)CC1CCCC1)Nc1cccc(F)c1` gave Pol eta inh-1 -2.8%, GLS inhibitor 12.0%, Pol iota inh -6.7%, APEX1 inh 20.3% and Pol kappa inh-1 -5.9%.
`CCOCCCN(Cc1ccco1)S(=O)(=O)c1cc2c(cc1Cl)NC(=O)CO2` gave Pol eta inh-1 79.4µM*, GLS inhibitor -5.9%, Pol iota inh inconclusive, Pol kappa inh-1 0.8%[60.1 µM], Pol beta inh inconclusive, Pol kappa inh-2 inconclusive and Pol eta inh-2 inconclusive.
For Cn1cc(Br)c(C(=O)Nc2sc3c(c2C#N)CCC3)n1 the results were Pol eta inh-1 -9.0%, GLS inhibitor 39.4%, Pol iota inh 106.8%, APEX1 inh -4.7%, Pol kappa inh-1 -9.0% and Pol beta inh 0.9%.
For O=C(c1cc2nc(-c3ccc(F)cc3)cc(C(F)(F)F)n2n1)N1CCCCC1c1cccnc1 (stereo unspecified) the results were Pol eta inh-1 -20.3%, GLS inhibitor 6.8%, Pol iota inh 170.9%, APEX1 inh 18.3%, Pol kappa inh-1 -10.6% and Pol beta inh inconclusive.
`CC(=O)c1ccc(NC(=O)[C@@H]2CCCN2C(=O)OC(C)(C)C)cc1` gave Pol eta inh-1 -16.0%, GLS inhibitor -0.1%, Pol iota inh 17.0%, APEX1 inh -2.0%, Pol kappa inh-1 7.2% and Pol beta inh 42.6%.
Screening COc1ccc2oc(=Nc3ccc(C(=O)O)cc3)c(C(=O)NCc3ccco3)cc2c1 returned Pol eta inh-1 -30.9%, GLS inhibitor 0.6%, Pol iota inh -8.0%, APEX1 inh -1.3%, Pol kappa inh-1 -2.2% and Pol beta inh 28.2%.
Cc1cc(C(F)(F)F)c2c(=O)[nH]c(=O)n(Cc3ccccc3)c2n1 was read as Pol eta inh-1 -11.5%, GLS inhibitor -3.9%, Pol iota inh -8.6%, APEX1 inh 5.9%, Pol kappa inh-1 -1.4% and Pol beta inh -0.8%.
O=C(O)c1ccccc1C1=Nc2ccc(O)cc2Oc2cc(O)ccc21 was read as Pol eta inh-1 inconclusive, GLS inhibitor 12.5%, Pol iota inh 39.8µM*, APEX1 inh -5.3%, Pol kappa inh-1 -19.7%, Pol beta inh 50.1µM* and Pol kappa inh-2 inconclusive.
CCOCCCNC(=O)c1c[nH]c2ccc(S(=O)(=O)Nc3cccc(Cl)c3C)cc2c1=O was read as Pol eta inh-1 31.6µM*, GLS inhibitor -2.7%, Pol iota inh inconclusive, Pol kappa inh-1 inconclusive, Pol beta inh 28.2µM*, Pol kappa inh-2 21.2* and Pol eta inh-2 84.9*.
For Nc1nc2c(nc(Br)n2[C@@H]2O[C@H]3COP(=O)(O)O[C@H]3[C@@H]2O)c(=O)[nH]1 the results were APEX1 inh 2.3% and Pol kappa inh-1 -9.5%[19.4 µM].
